According to article PMC4336329 (PLoS ONE, 2015):
About 14,000 (4.5%) of roughly 310,000 compounds showed an effect of 50% or more. Effects have a minus sign here. The full list was thinned out, with strong results kept by preference.

biological target: human ether-à-go-go-related gene (hERG) potassium channel (human, UniProt Q12809); assay: primary screen, population patch clamp on CHO cells stably expressing hERG; higher = less effect of the substance
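Further: peak tail current of the secondary pulse compared with the same well before compound.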

Sequence of human ether-à-go-go-related gene (hERG) potassium channel (Q12809 whole entry, looked up): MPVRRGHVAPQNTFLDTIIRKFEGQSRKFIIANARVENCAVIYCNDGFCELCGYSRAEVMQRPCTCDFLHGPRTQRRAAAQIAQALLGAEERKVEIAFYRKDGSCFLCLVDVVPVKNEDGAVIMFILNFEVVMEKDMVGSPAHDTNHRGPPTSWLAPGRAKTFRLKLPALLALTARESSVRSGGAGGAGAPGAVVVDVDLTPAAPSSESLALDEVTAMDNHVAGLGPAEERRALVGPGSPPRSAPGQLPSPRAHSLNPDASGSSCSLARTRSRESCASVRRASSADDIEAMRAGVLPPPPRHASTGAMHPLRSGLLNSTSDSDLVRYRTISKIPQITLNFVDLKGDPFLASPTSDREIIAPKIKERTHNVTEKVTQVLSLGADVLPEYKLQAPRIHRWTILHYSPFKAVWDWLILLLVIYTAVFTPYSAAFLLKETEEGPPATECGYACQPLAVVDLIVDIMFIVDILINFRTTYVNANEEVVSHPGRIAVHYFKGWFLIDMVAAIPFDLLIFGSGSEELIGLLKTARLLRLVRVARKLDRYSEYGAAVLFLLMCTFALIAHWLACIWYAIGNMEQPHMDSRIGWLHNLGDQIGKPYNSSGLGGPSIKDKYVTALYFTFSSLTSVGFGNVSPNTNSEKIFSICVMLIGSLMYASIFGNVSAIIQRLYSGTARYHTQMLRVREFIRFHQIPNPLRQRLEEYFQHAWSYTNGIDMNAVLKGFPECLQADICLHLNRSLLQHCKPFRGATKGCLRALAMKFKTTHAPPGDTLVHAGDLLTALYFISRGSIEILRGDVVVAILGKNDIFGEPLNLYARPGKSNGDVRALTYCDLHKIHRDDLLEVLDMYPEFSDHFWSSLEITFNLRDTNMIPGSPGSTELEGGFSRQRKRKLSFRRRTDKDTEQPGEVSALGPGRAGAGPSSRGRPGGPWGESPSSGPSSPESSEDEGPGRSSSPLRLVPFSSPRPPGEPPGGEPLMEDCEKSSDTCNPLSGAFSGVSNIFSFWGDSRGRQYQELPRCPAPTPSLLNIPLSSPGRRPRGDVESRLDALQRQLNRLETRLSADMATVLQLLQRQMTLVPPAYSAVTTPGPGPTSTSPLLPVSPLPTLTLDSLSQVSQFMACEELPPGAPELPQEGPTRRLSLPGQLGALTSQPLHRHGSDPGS

Compound	hERG current change (%, negative = inhibition) at 10uM [%]
CC(C)c1cc(C(=O)O)n(-c2ccccc2)n1	12.1
CCC(=O)n1nc(-c2ccccc2)nc1NCc1ccccc1	10.9
CCOC(=O)C1C(c2cccc(F)c2)NC(=S)NC1(O)C(F)(F)F (centres unmarked)	-14.4
COc1ccc(C(=O)Nc2ccccc2N2CCOCC2)cc1S(=O)(=O)N1CCCC1	-24.5
CCOc1ccccc1NC(=O)c1cnc(NS(=O)(=O)c2ccccc2)nc1	17.8
CCNC(=S)N1CCC(NC(=O)c2ccco2)CC1	6.16
COc1cc(/C=N/NC(=O)NC23CC4CC(CC(C4)C2)C3)ccc1O	-34.3
O=C1CC2(CCN(C(=O)COc3ccccc3)CC2)Oc2ccccc21	-67.4
CSc1cccc(N2CC(C(=O)N(Cc3nnc(-c4ccccc4Cl)o3)C3CC3)CC2=O)c1 (centres unmarked)	-55.5
COc1ccc(-c2nn(-c3ccccc3)cc2/C=N/N=C(N)N)cc1OC	-27.8
COc1cccc(NC(=O)CN(C)C(=O)c2cc(S(=O)(=O)NCc3ccccc3)ccc2C)c1	-71.1
CCOC(=O)c1cc(-c2ccccc2)sc1N	0.819
CC1CCN(C2=NC(=O)/C(=C/c3cccc(O)c3)S2)CC1	-18.5
CCOc1ccccc1CN1CCNC(=O)C1CC(=O)N(C)Cc1nonc1C (centres unmarked)	8.59
CC(C)(C)SCCNC(=O)CN1C(=O)c2ccccc2S1(=O)=O	-5.6
CCN1C(=O)N(c2ccc(Cl)cc2)C(C)=CC1(C)C	6.6
COc1ccc(-n2c(=O)[nH]cc(C(=O)Nc3ccc4c(c3)OCCO4)c2=O)cc1OC	6.18
CO/N=C/C(C#N)=C/c1cc(C(=O)c2ccccc2)cn1C	18.4
O=c1c2cc(Cl)ccc2nc(-c2ccccc2Cl)n1O	16.4
N#CC1(NC(=O)COC(=O)c2cc([N+](=O)[O-])ccc2N2CCCC2)CCCCC1	-29.8
CCn1cc(C(=O)NCC(C)C)c(=O)c2cc(F)c(N3CCN(C(=O)c4ccco4)CC3)cc21	-59.9
O=C(CCl)N1N=C(c2ccco2)CC1c1ccco1 (centres unmarked)	14
CCNC(=O)CC1C(=O)N(c2ccccc2)C(=O)N1CCC(C)C (centres unmarked)	5.26
CN(C)CCN(C(=O)c1ccc(S(=O)(=O)N(C)c2ccccc2)cc1)c1nc2cc3c(cc2s1)OCCO3.Cl	-1.95

Compound	hERG current change (%, negative = inhibition) at 10uM [%]
O=C(Nc1ccccc1Oc1cccnc1)C1CCCN(C/C=C/c2ccccc2)C1 (centres unmarked)	-76.9
O=[N+]([O-])c1ccc(-n2nncc2-c2ccc(Cl)cc2)cc1	-72.7
Cc1nn(Cc2c(Cl)cccc2Cl)c(C)c1NC(=O)CCCn1nc([N+](=O)[O-])c(Cl)c1C	-19.6
COc1ccc(C(CNC(=O)c2ccco2)N2CCCCC2)cc1 (centres unmarked)	-5.74
Cc1ccccc1S(=O)(=O)Cc1ccc(C(=O)NCCN(Cc2ccccc2)C(C)C)o1	-55.6
Cc1ccc(NC(=O)c2ccc(Cl)c(NC(=O)c3cccs3)c2)cc1	-12.5
O=C(Cc1ccccc1)N1CCC(c2nc3ccccc3[nH]2)CC1	-18.9
CC(=O)Nc1ccc(S(=O)(=O)Nc2nc(CN3CCOCC3)nc3sc4c(c23)CCCC4)cc1	-4
O=C(NCCCN1CCCC1=O)c1ccccc1NS(=O)(=O)c1ccc(Br)cc1	1.59
COc1ccc(Nc2cc(C(=O)NCCCN3CCN(C)CC3)c3ccccc3n2)cc1	2.72
CN(CC(=O)Nc1ccc(S(N)(=O)=O)cc1)C1CCCCC1	-1.84
COc1ccc2sc(-c3ccc(SC)cc3)c(C#CC(C)(C)O)c2c1	11.6
COc1cc(C(=O)NC2CCN(Cc3nnnn3Cc3cccs3)CC2)cc(OC)c1OC	-5.59
OCCC1CN(Cc2cccn2-c2nccs2)CCN1Cc1ccc(F)c(F)c1 (centres unmarked)	-80.7
COCCN1CCN(C(=O)c2cc(COc3cc(C)ccc3C)on2)CC1	1.06
CC(C)(C)NC(=O)Cn1c(SCC(=O)NCc2cccs2)nc2ccccc21	6.18
CCN1CCN(S(=O)(=O)c2ccc(Cl)c(C(=O)N(C)Cc3ccc(Cl)cc3Cl)c2)CC1	-9.34
CCOc1ccc(Br)cc1C(=O)N/N=C/c1ccccn1	-40.8
Cl.O=C(Cc1ccccc1)OCCN1CCOCC1	20.4
COc1cccc(NC(=O)NC2CCN(Cc3nnnn3Cc3ccc(F)cc3)CC2)c1	-53.2
CNC(=O)N(O)C1N(/N=C/c2ccc(SC)cc2)C(=S)SC1(C)C (centres unmarked)	26.3
CCOc1ccc(NC(=O)C2C3C=CC4(O3)C2C(=O)N(Cc2cccnc2)C4C(=O)NC2CCCCC2)cc1 (centres unmarked)	16
CC(=O)c1sc2nc(=O)c(C)nn2c1C	-0.703
